KCNQ2 enhance: KCNQ2 (rat) channel potentiation. actives 0.54% (n = 310,000). O88943. B-score at 10 µM. CHO-K1 KCNQ2, FluxOR thallium flux fluorescence; active compounds read high;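 active means fluorescence ratio B-score at least 3 SD of library B-scores, with initial fluorescence B-score within 3 of them, cut at about 5.3 in these data; same plate scores as AID 2156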;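 further: B-score of peak minus minimum over baseline fluorescence ratio after K+ and Tl+ stimulus; positive B-score means potentiation of KCNQ2 with more thallium influx and brighter signal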
KCNQ2 block: KCNQ2 (rat) channel inhibition; CHO-K1 KCNQ2, FluxOR thallium flux, 20 min; active compounds read low; actives 1.1% (n = 310,000); B-score at 10 µM;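 active means fluorescence ratio B-score at most minus 3 library SDs, with starting brightness B-score within 2 library SDs, cut at about -5.5 in these data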
Kir21 confirm: confirmation of mouse Kir2.1 potassium channel inhibitors | shares compounds with KCNQ2 enhance | Tl flux remaining, % of negative control (active compounds read low), % at 10 µM | Kir2.1-expressing cells, FluxOR thallium flux fluorescence; active compounds read low | actives 41% (n = 2,300);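 active means Primary-screen hit whose thallium flux fell at least 3 control SD below untreated wells in both duplicates, with normal baseline fluorescence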;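 further: 0% = blank wells without stimulus and 100% = stimulated no-compound controls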
Target sequence (P35561 whole entry, looked up): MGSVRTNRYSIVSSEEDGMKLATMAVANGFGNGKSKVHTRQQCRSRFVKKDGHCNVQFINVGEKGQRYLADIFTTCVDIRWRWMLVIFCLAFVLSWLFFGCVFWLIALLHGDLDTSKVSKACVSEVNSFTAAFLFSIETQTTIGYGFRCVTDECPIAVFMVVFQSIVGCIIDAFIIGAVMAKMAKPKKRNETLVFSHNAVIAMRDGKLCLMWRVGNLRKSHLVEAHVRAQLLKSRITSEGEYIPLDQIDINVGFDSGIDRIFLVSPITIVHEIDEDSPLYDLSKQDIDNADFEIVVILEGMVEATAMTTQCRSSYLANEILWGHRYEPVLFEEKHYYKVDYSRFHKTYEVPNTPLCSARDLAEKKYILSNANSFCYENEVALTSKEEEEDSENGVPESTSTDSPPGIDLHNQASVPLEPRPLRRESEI
HEK293 Tl flux: parental HEK293 activity in Kir2.1 inhibitor counter-screen. shares compounds with KCNQ2 enhance. parental HEK293 cells, FluxOR thallium flux fluorescence; 0% = unstimulated blank wells. FluxOR signal as % of negative control (100 = no effect), % at 10 µM. actives 19% (n = 2,300). AID 2105;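 active means dye signal at least 3 control SD above or below untreated wells in both duplicates, raw fluorescence within 3, either direction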;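 further: percent is based on the flux ratio of peak minus minimum fluorescence over baseline F0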
CHO-K1 Tl ctr: counter-screen for KCNQ2 potentiators: effect in parental CHO-K1 cells; FluxOR thallium flux fluorescence; zero = vehicle mean+3SD, 100% = vehicle-minus-blank window; actives 43% (n = 1,200); activity increase over 3SD of controls, % at 10 µM; AID 2282; shares compounds with KCNQ2 enhance;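 active means signal rise of at least 3 SD above the untreated control mean, in both duplicate wells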;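 further: counter screen of KCNQ2 potentiator hits so any rise reflects channel-independent effects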
KCNQ1 sel pot: selectivity of KCNQ2 potentiators: effect on human KCNQ1 | shares compounds with KCNQ2 enhance | CHO KCNQ1 stable, FluxOR thallium flux fluorescence; beyond 3SD, as % of vehicle-control signal | activation over 3SD threshold, % at 10 µM | actives 28% (n = 1,200) | AID 2283;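 active means fluorescence ratio rise of at least 3 SD of vehicle wells above their mean, in both replicate wells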;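 further: 0% = vehicle mean plus 3 SD and 100% = vehicle minus unstimulated blank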
KCNQ2 pot confirm: confirmation of rat KCNQ2 potassium channel potentiators. shares compounds with KCNQ2 enhance. CHO-KCNQ2 cells, FluxOR thallium flux fluorescence. potentiation, less the hit threshold, % at 10 µM. actives 68% (n = 1,200);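 active means fluorescence ratio rising 3 SD or more over the vehicle control mean in both replicates, plus primary screen hit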;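 further: peak minus minimum thallium fluorescence divided by baseline after K/Tl stimulus; 0% = vehicle mean plus 3 SD and 100% = vehicle minus unstimulated blank difference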
Kir21 spec: selectivity of KCNQ2 potentiators: effect on mouse Kir2.1 | shares compounds with KCNQ2 enhance | HEK293 Kir2.1, FluxOR thallium flux fluorescence | activity over 3SD threshold, % at 10 µM | actives 2% (n = 1,200);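 active means fluorescence ratio rise of at least 3 SD above the vehicle-control mean, seen in both replicates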;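 further: 0% = vehicle mean plus 3 SD and 100% = vehicle minus no-stimulus blank window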
KCNQ2 W236L pot: potentiates the retigabine-insensitive rat KCNQ2 W236L mutant channel; actives 10% (n = 940); CHO KCNQ2-W236L, automated patch clamp current; current increase over 3SD of negative controls (%), active compounds read high, % at 25 µM; shares compounds with KCNQ2 enhance;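 active means current increase at least 3 SD of the untreated controls above them in both duplicate recordings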
Starred values were filed as active, the others as inactive. Shown are actives, neighbours in structure and some others; about 1.6% of the full set was active somewhere.

Results for CCCNC(=O)[C@H](Cc1c[nH]c2ccccc12)NC(=O)c1ccccc1Cl ?
KCNQ2 block: inactive

What do the screens show for `Cc1ccc(NCCC(=O)c2cccs2)cc1Cl`?
KCNQ2 block: inactive

What do the screens show for `Cc1ccccc1OC(C)C(=O)NCCC1=CCCCC1` (stereo not given)?
KCNQ2 enhance: -5.9; KCNQ2 block: -5.9*; Kir21 confirm: 38%*; HEK293 Tl flux: inactive

Results for C=CCNC(=O)[C@H]1N2C(=O)c3ccccc3C2SC1(C)C (stereo not given in full) ?
KCNQ2 block: inactive

What do the screens show for `O=C(c1ccco1)N1CCN(C(=O)c2ccc(-c3cccc(C(F)(F)F)c3)o2)CC1`?
KCNQ2 enhance: 0.1; KCNQ2 block: inactive

Results for CCCCCC[N+](C)(C)CCSSCC[N+](C)(C)CCCCCC ?
KCNQ2 enhance: 0.45; KCNQ2 block: inactive

How did OCC1(Cc2ccc(F)cc2F)CCCN(Cc2ccc(Cl)cc2)C1 (stereo not given) do in these assays?
KCNQ2 block: inactive; Kir21 confirm: 56%*; HEK293 Tl flux: inactive

How did CCn1ncc(/C=N/NC(=O)c2ccc3c(c2)OCO3)c1C do in these assays?
KCNQ2 block: inactive

How did CC(C)(C)OC(=O)NCCc1nnc(SCc2ccccc2Cl)o1 do in these assays?
KCNQ2 block: inactive

Results for Cc1ccc(Cl)cc1N1CCN(C(=S)NCc2ccco2)CC1 ?
KCNQ2 block: inactive

How did Cc1nc(SC(C(=O)c2ccccc2)c2ccccc2)nc2ccccc12 (stereo not given) do in these assays?
KCNQ2 block: inactive

Results for CCCNC(=O)Nc1cc(OC)c(OC)cc1Cc1nccc2cc(OC)c(OC)cc12 ?
KCNQ2 enhance: 0.89; KCNQ2 block: inactive

What do the screens show for `Cc1cc(C)c(S(=O)(=O)/N=C2\C=C(Nc3ccc(C(=O)O)cc3)C(=O)c3ccccc32)c(C)c1`?
KCNQ2 enhance: 7.9*; KCNQ2 block: inactive; Kir21 confirm: inactive; HEK293 Tl flux: inactive; CHO-K1 Tl ctr: 9.1*; KCNQ1 sel pot: -7; KCNQ2 pot confirm: 0; Kir21 spec: -4; KCNQ2 W236L pot: inactive

How did Cc1ccc(CNC(=O)NCc2ccccc2)cc1 do in these assays?
KCNQ2 enhance: 1.7; KCNQ2 block: inactive

How did CCCCn1c(N)c(N(CCC(C)C)C(=O)c2c(C)noc2C)c(=O)[nH]c1=O do in these assays?
KCNQ2 block: inactive

What do the screens show for `Cc1cc(Cl)ccc1OC(C)C(=O)NCCc1ccc2c(c1)OCCO2` (stereo not given)?
KCNQ2 block: inactive

What do the screens show for `Cc1ccc(CNCC(O)(c2ccccc2)c2ccccc2)cc1`?
KCNQ2 block: inactive; Kir21 confirm: 42%*; HEK293 Tl flux: inactive

Results for CCOC(=O)C1=C(N)Oc2ccc3ccccc3c2C1c1ccc(O)c(OC)c1 (stereo not given) ?
KCNQ2 block: inactive

How did Cc1ccc(Cc2nc3ccccc3[nH]2)cc1 do in these assays?
KCNQ2 block: inactive

How did CCCCCCCCCCOC(=O)Cn1c(COc2ccccc2OC)[n+](C)c2ccccc21 do in these assays?
KCNQ2 block: inactive; Kir21 confirm: inactive; HEK293 Tl flux: inactive

How did CCN(CC)C(=S)SCC(=O)Nc1ccc(F)cc1 do in these assays?
KCNQ2 enhance: 6.4*; KCNQ2 block: inactive; Kir21 confirm: inactive; HEK293 Tl flux: inactive; CHO-K1 Tl ctr: -11; KCNQ1 sel pot: -15; KCNQ2 pot confirm: 3.2*; Kir21 spec: -43; KCNQ2 W236L pot: inactive

How did CC(C)C[C@@H](CN=[N+]=[N-])N1CCN(Cc2ccccc2)CCC1=O do in these assays?
KCNQ2 block: inactive

Results for Cc1cc(C(=O)CSc2nc3ccccc3o2)c(C)n1CC1CCCO1 (stereo not given) ?
KCNQ2 enhance: 0.77; KCNQ2 block: inactive

What do the screens show for `CC(C)(C)c1ccc(OCCC(=O)NCC(c2cccs2)N2CCOCC2)cc1` (stereo not given)?
KCNQ2 enhance: 7*; KCNQ2 block: inactive; CHO-K1 Tl ctr: -9; KCNQ1 sel pot: 123*; KCNQ2 pot confirm: 19*; Kir21 spec: -60; KCNQ2 W236L pot: inactive

How did O=C(O)c1ccc(S(=O)(=O)/N=C2\C=C(Nc3ccccc3F)C(=O)c3ccccc32)cc1 do in these assays?
KCNQ2 enhance: 3.3; KCNQ2 block: inactive

What do the screens show for `Cc1nc2ccc(NC(=O)NCc3ccco3)cc2s1`?
KCNQ2 enhance: 0.31; KCNQ2 block: inactive

What do the screens show for `Cc1ccc(-c2ccc(C(=O)NCCCNC(=O)c3cnccn3)o2)cc1Cl`?
KCNQ2 block: inactive

What do the screens show for `COc1ccc(C)cc1Nc1n[n+](-c2ccccc2)c(-c2cc(OC)c(OC)cc2Br)s1`?
KCNQ2 enhance: -6.4; KCNQ2 block: -6.4*; Kir21 confirm: 53%*; HEK293 Tl flux: inactive

What do the screens show for `Cc1sc(-n2c(C)ccc2C)c(C#N)c1C`?
KCNQ2 block: inactive

What do the screens show for `CCN(Cc1ccccc1)C(=S)NC(=O)c1ccccc1Br`?
KCNQ2 enhance: 8.6*; KCNQ2 block: inactive; Kir21 confirm: inactive; HEK293 Tl flux: 418%*; CHO-K1 Tl ctr: -16; KCNQ1 sel pot: 52*; KCNQ2 pot confirm: 46*; Kir21 spec: -23; KCNQ2 W236L pot: inactive

How did COc1ccc(OC)c(N(CC(=O)NCCSCc2ccco2)S(=O)(=O)c2ccc(OC)c(OC)c2)c1 do in these assays?
KCNQ2 enhance: 0.65; KCNQ2 block: inactive

Results for Cc1nn2c(N3CCN(C)CC3)cc(C(C)(C)C)nc2c1-c1ccccc1 ?
KCNQ2 block: inactive

How did COc1ccc(CCNC(=O)CN2C(=O)NC(Cc3c[nH]c4ccccc34)C2=O)cc1 (stereo not given) do in these assays?
KCNQ2 enhance: 1.3; KCNQ2 block: inactive

Results for N#C/C(=C/c1ccc(N2CCCCC2)o1)c1cccc(F)c1 ?
KCNQ2 block: inactive

Screening results: PubChem, Johns Hopkins Ion Channel Center
